From the supplement of paper PMC7669877
± gives the uncertainty stated by the source.

What follows are compounds tested on Candidatus Liberibacter solanacearum in potato hairy roots (assay: relative CLso titer (% of untreated control); higher = less inhibition of bacterial titer). Settings: 10 µM; 72 h.
Experimental: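 Primary screen of ~220 Spectrum collection (MicroSource) compounds at 10 µM (0.1% DMSO) on Candidatus Liberibacter solanacearum-infected potato hairy roots in multi-well plates (Gamborg B-5 medium, vacuum infiltrated, 21 °C, dark, 72 h). CLso titer was measured by qPCR of 16S rDNA normalised to potato RPL2 (2^-ddCq), pairwise-standardised against untreated controls, averaged over two biological replicates and expressed as % of untreated.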

Compound	relative CLso titer [%]
O=C(O)CCCO	127 ± 31
O=C1CCO1	103 ± 58
CN[C@@H](C)[C@@H](O)c1ccccc1	98.4 ± 3.8
Fc1ccc(Oc2ccnc3cc(Cl)cc(Cl)c23)cc1	85.4 ± 20
C[C@@H]1C[C@@H]([C@H](O)CC2CC(=O)NC(=O)C2)C(=O)[C@@H](C)C1	214 ± 43
COc1cc2c(c(OC)c1OC)-c1ccc(OC)c(=O)cc1[C@@H](NC(C)=O)CC2	47.6 ± 2.7
Cc1ccc(O)cc1.Cc1cccc(O)c1.Cc1ccccc1O	70.4 ± 30
O=P1(N(CCCl)CCCl)NCCCO1 (stereo not given)	39.8 ± 6.9
CCCC(C)(COC(N)=O)COC(=O)NC(C)C (stereo not given)	92.4 ± 17
CCCCCCCCCCCCCCCC[n+]1ccccc1	136 ± 72
[O-][n+]1ccccc1[S-].[O-][n+]1ccccc1[S-].[Zn+2]	64.7 ± 4.9
COc1ccc2c(c1)[C@]13CCCC[C@@H]1[C@H](C2)N(C)CC3	539 ± 330
O=c1[nH]c2ccccc2n1CCCN1CCC(n2c(=O)[nH]c3cc(Cl)ccc32)CC1	126 ± 28
CC(C)C[C@H]1C(=O)N2CCC[C@H]2[C@]2(O)O[C@](NC(=O)[C@@H]3C=C4c5cccc6[nH]c(Br)c(c56)C[C@H]4N(C)C3)(C(C)C)C(=O)N12	76.9 ± 25
CC[C@H]1CN2CCc3cc(OC)c(OC)cc3[C@@H]2C[C@@H]1C[C@H]1NCCc2cc(OC)c(OC)cc21	117 ± 28
CCC(=O)O[C@H]1CC[C@H]2[C@@H]3CCC4=CC(=O)CC[C@]4(C)[C@H]3CC[C@]12C	83.1 ± 2.9
c1ccc2c(c1)sc1ccccc12	193 ± 4.5
CC(=O)O[C@H]1C[C@H](O[C@H]2[C@@H](O)C[C@H](O[C@H]3[C@@H](O)C[C@H](O[C@H]4CC[C@@]5(C)[C@H](CC[C@@H]6[C@@H]5C[C@@H](O)[C@]5(C)[C@@H](C7=CC(=O)OC7)CC[C@]65O)C4)O[C@@H]3C)O[C@@H]2C)O[C@H](C)[C@H]1O[C@@H]1O[C@H](CO)[C@@H](O)[C@H](O)[C@H]1O	118 ± 37
CN1C[C@H](C(=O)N[C@]2(C)O[C@@]3(O)[C@@H]4CCCN4C(=O)[C@H](Cc4ccccc4)N3C2=O)C[C@@H]2c3cccc4[nH]cc(c34)C[C@H]21	107 ± 46
NC(=O)CN1CCCC1=O	123 ± 35
O=C(O)CCCc1ccc(N(CCCl)CCCl)cc1	111 ± 11
Cc1cc(O)ccc1Cl	45.9 ± 1.8
CO[C@]12C[C@@H](COC(=O)c3cncc(Br)c3)CN(C)[C@@H]1Cc1cn(C)c3cccc2c13	135 ± 20
O=c1[nH]c2ccccc2n1C1CCN(CCCC(c2ccc(F)cc2)c2ccc(F)cc2)CC1	135 ± 2
CNC(C)[C@H](O)c1ccccc1 (stereo not given in full)	160 ± 24
C[C@@H]1O[C@@H](O[C@H]2C[C@@H](O)[C@]3(CO)[C@H]4[C@H](O)C[C@]5(C)[C@@H](C6=CC(=O)OC6)CC[C@]5(O)[C@@H]4CC[C@]3(O)C2)[C@H](O)[C@H](O)[C@H]1O	85.6 ± 47
C[C@]12CC[C@H]3[C@@H](CCC4=CC(=O)CC[C@@]43C)[C@@H]1CC[C@@H]2O	119 ± 11
C[N+]12CCC(CC1)C(OC(=O)C(O)(c1ccccc1)c1ccccc1)C2 (stereo not given)	57.1 ± 5
Cc1cccc(C)c1NC1=NCCCS1	91.4 ± 17
N.N.[Cl][Pt][Cl]	76.7 ± 6.9
